RXFP1 ag: qHTS Assay for Agonists of the Relaxin Receptor RXFP1 | Relaxin receptor 1 (Homo sapiens), Q9HBX9 | HEK293T-RXFP1 cAMP TR-FRET, 30 min; response scale: percent of porcine relaxin response, buffer zero | Potency, µM (highest dose often 57.5 µM), for inactives: at the top dose activation, hits mostly activators | hit rate 0.3% among 370,000 | AID 2676, 2010; active = well fitted activation curve with a large enough effect; inconclusive = small, poorly fitted or top-dose-only effect; also: potency is read from the fitted curve at half-maximal effect; % is scaled to controls: 0 for no effect and ±100 for the full control effect; nearly all actives have a fitted effect of over 60% in size
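HEK293 cells stably expressing RXFP1, treated 30 min at 37C with compounds plus PDE4 inhibitor Ro 20174; cAMP measured by HTRF TR-FRET. Normalized to buffer and 29 nM porcine relaxin; EC50 by Hill fit.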
gsp antag: qHTS for Antagonists of gsp, the Etiologic Mutation Responsible for Fibrous Dysplasia/McCune-Albright Syndrome: qHTS. gsp-mutant cells, cAMP HTRF, 30 min. Potency, µM (series often up to 76.9 µM), for the others: top-dose activity change, negative = inhibition, most hits filed as inhibitors. hit rate 0.4% among 340,000. AID 624288, 2012; calls by dose curve; cell line not stated here;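 also: intracellular cAMP measured with PDE inhibitor Ro 20-1724 present during compound exposure; potency is read from the fitted curve at half-maximal effect; % is scaled to controls: 0 for no effect and ±100 for the full control effect; nearly all actives have a fitted effect of over 65% in size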
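Cells in G418 medium, seeded 16-24 h, 37C; buffer exchange to DPBS + 1 mM CaCl2, 0.5 mM MgCl2, 0.05% BSA; cpds in DMSO + […] (300 uM stock), 30 min 37C; HTRF cAMP detection.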
gsp agonist: qHTS for Agonist of gsp, the Etiologic Mutation Responsible for Fibrous Dysplasia/McCune-Albright Syndrome: qHTS; hit rate 0.13% among 340,000; gsp mutant cells, cAMP HTRF, 30 min; Potency, µM (doses to about 76.9 µM), for inactives: top-dose activation (cAMP increase), usual class: activators; active = well fitted activation curve with a large enough effect; inconclusive = small, poorly fitted or top-dose-only effect, or another doubt; inactive = no such curve, though single readings can be large or run the other way; cell line not stated here;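 also: phosphodiesterase inhibitor Ro 20-1724 added with compounds to block cAMP breakdown; potency is read from the fitted curve at half-maximal effect; nearly all actives have a fitted effect of over 60% in size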
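Cells stably selected in G418 were plated at 2000/well, grown 16-24 hr, then given compounds in DMSO with the PDE inhibitor […] (300 uM solution added) for 30 min at 37C; cAMP was read by HTRF.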
RXFP1 antag: qHTS Assay for Antagonists of the Relaxin Receptor RXFP1; HEK293-RXFP1, relaxin-stimulated cAMP HTRF, 30 min; stronger effect = lower value; hit rate 0.59% among 350,000; activity change, negative = inhibition, % at 57.5 µM;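 active = activity change of -60% or lower, but not beyond a set lower limit; inconclusive = change between -60% and -40%, or beyond the set limit; inactive = change above -40%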; also: % is scaled to controls: 0 for no effect and ±100 for the full control effect
TSHR antagonist: Antagonists of the Thyroid Stimulating Hormone Receptor: HTS campaign; hit rate 0.2% among 330,000; AID 504810, 2011; activity change, negative = inhibition, % at 11.5 µM; TSHR-expressing cells, TSH-stimulated cAMP HTRF, 2 h; stronger effect = lower value;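 active = activity change below a set negative limit, meaning inhibition stronger than a set level, cut at about -70% in these data; inconclusive = activity change between two set negative limits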; also: % is scaled to controls: 0 for no effect and ±100 for the full control effect
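TSHR-expressing cells were treated with compounds, then stimulated with TSH at EC80 (4nM final) for 2 hours at 37 deg C. Cellular cAMP was measured by HTRF competition between lysate cAMP and cAMP-d2 for a cryptate-labelled anti-cAMP antibody.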
pAkt inh: HTS Assay for Inhibitors of Akt Phophorylation: Primary Screen | Neuro2A IGF-stimulated pAkt S473 HTRF, 20 min; stronger effect = lower value | activity change, % for hits at 50 µM | hit rate 0.32% among 360,000 | AID 651550, 2012; in the data active = activity change below about -80%; inconclusive = mostly about -51% to -80%; also: % is scaled to controls: 0 for no effect and ±100 for the full control effect
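Single-point screen (50 µM final compound) in Neuro2A cells stimulated 20 min with 6 nM IGF at 37 deg C. After lysis, Ser473-phosphorylated Akt read by HTRF (ex 330 nm, em 615/665 nm) as the 665/615 ratio.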
Starred values were filed as active, the others as inactive; i = inactive; u = inconclusive; x = not tested or not shown; ! = a repeat was not active; [ ] = remark or other dose. Hits are enriched below; roughly 1.3% of the tested compounds scored in any of these assays.

SMILES	RXFP1 ag	gsp antag	gsp agonist	RXFP1 antag	TSHR antagonist	pAkt inh
CN(CC(=O)Nc1cccc(F)c1)CC(=O)Nc1cccc(S(=O)(=O)N(C)c2ccccc2)c1	x	50µM*	-1%[15.4 µM]	-9	x	i
Fc1ccccc1CNCCc1c[nH]c2ccccc12	0%	15%	-4%	-14	-3	i
Cc1cc(C)cc(N2C(=O)NC(=O)/C(=C\c3cccn3-c3ccccc3)C2=O)c1	1%	-7%	-20%	-15	17	i
CCOc1ccc(-c2cc(C)[n+](CCc3ccc(OC)c(OC)c3)c(-c3ccc(OCC)cc3)c2)cc1	2%	-14%	9%[15.4 µM]	-84*	-3	i
CC[N+](CC)(CC)CC	1%	35µM*	x	8	-11	i
OC(COCc1ccc(Cl)cc1)CN1CC=C(c2ccccc2)CC1 (stereo not given)	1%	-1%	9%	-61*!	-7	i
CCN1/C(=C\C=C\C2=[N+](CC)c3ccccc3C2(C)C)C(C)(C)c2ccccc21	5%	-8%	31%[15.4 µM]	-73*	u	i
Oc1ccc(-[n+]2c(-c3ccccc3)cc(-c3ccccc3)cc2-c2ccccc2)cc1	0%	50µM*	x	x	-48	i
COc1ccc(-[n+]2c(-c3ccccc3)cc(-c3ccccc3)cc2-c2ccccc2)cc1	1%	-20%	x	x	-29	i
COc1ccccc1OCCCn1cc(C(=O)C2CC2)c2ccccc21	2%	45µM*	4%[15.4 µM]	-20	-7	i
COc1ccccc1C(=O)Nc1ccc2nc(SCC(=O)N3CCCc4ccccc43)sc2c1	u	x	x	-9	x	x
Oc1ccc(Cl)cc1Cc1ccccc1	x	4%	-3%	-82*!	x	i
Cc1[nH]c(=S)c(C#N)c2c1CCCC2	u	2%	14µM*	20	7	i
Cn1c(O)c(Cc2ccc(OCc3ccccc3)cc2)c(=O)n(C)c1=O	3%	7.1µM*	-7%	-3	8	i
CCOC(=O)C1(c2ccccc2)CCN(CCc2ccc(N)cc2)CC1	x	x	x	-13	x	x
CN1CCc2nc3ccc(F)cc3c(C(N)=O)c2C1	0%	-3%[15.4 µM]	27%	-5	13	-99%*
O=C1NC(=O)N(c2ccccc2)C(=O)/C1=C/c1ccc(Sc2ccccc2)o1	5%	-3%	u	-109*	29	i
CN(C)c1ccc(/C=C/c2cc[n+](C)c3ccccc23)cc1	-8%	u	-128%	-95*!	-22	i
O=[N+]([O-])/C=C/c1c(Cl)cccc1Cl	x	15%	7%	-67*	x	i
C[C@@H]1CN([C@@H](C)CO)C(=O)CCCn2nncc2CO[C@@H]1CN(C)C(=O)Nc1ccc(N2CCCCC2)cc1	x	x	20%	2	x	i
CC(C)(N)Cc1ccccc1Cl	x	x	x	20	x	x
O=C1NC(=O)N(c2cccc(Cl)c2)C(=O)/C1=C\c1ccc(Sc2nc3ccccc3[nH]2)o1	5%	-3%	21%	-32	-6	i
FC(F)(F)c1ccccc1CNCCc1c[nH]c2ccccc12	0%	2%	-6%	-101*	-8	i
FC(F)(F)c1cccc(CC2CN(Cc3ccccc3)Cc3ccccc3N2c2cc(Cl)cc(Cl)c2)c1 (stereo not given)	x	x	-44%	6	x	i
CC(Cc1ccccc1)NCCCCl (stereo not given)	x	x	x	-7	x	x
